# Results published in paper PMC12820563, “FoxP3 forms a head-to-head dimer in vivo and stabilizes its multimerization on adjacent microsatellites”.
# Whole data set: some 16,000 sequences, median “rpm ratio (pull-down/input)” near 0.94, cut for the highest 2% near 1.7. Shown is part of a subset that was picked to be rich in the highest values.
# Target: T1, MBP-FoxP1dN (Mus musculus, UniProt P58462 326-579)
# T1 sequence: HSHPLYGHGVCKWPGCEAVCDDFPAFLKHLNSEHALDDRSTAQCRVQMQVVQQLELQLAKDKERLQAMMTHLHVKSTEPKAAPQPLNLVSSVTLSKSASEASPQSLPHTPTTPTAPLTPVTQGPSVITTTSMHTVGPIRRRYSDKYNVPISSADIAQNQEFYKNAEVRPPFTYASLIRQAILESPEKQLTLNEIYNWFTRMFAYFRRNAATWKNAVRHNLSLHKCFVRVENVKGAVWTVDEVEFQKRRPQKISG
# Assay: PD-seq (MBP pull-down with sequencing); 20 mM Tris-HCl pH 7.5, 100 mM NaCl, 1.5 mM MgCl2, 0.4 uM protein, 0.1 uM dsDNA library, 30 min, room temperature, amylose pull-down; high values mean tight binding
# Conditions: protein: recombinant; tags: His6-MBP; chain copies: 2; dsDNA, one strand shown
# Summary of the method: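 A fragment of mouse FoxP3 or FoxP1 without its N-terminus, carrying a His6-MBP tag and produced in E. coli, was combined at 0.4 µM with a 0.1 µM degenerate double-stranded DNA library filled in with Klenow. The mixture sat for 30 min at room temperature in Tris pH 7.5 buffer containing NaCl and MgCl2. Protein–DNA complexes were captured on amylose resin, washed three times, and the DNA was freed with proteinase K, barcoded by PCR and sequenced on Illumina. Binding is expressed as reads-per-million enrichment of pull-down over input, with replicates pooled.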
row,Sequence,binding signal
1,GATGATTGTTCTCCCAGCTGATGAATTTGCTGTATCGAGTAAACAAATTTTCCTAATCTTTCTGTTCAAGCGCCATCTAC,1.16 RPM ratio (pull-down/input)
2,GATGATTGTTCTCCCAGCTGATGAATTGTATTATTCGAGTAAACAAATTTTCCTAATCTTTCTGTTCAAGCGCCATCTAC,1.67 RPM ratio (pull-down/input)
3,GATGATTGTTCTCCCAGCTGATGAATTTCTGTACTCGAGTAAACAAATTTTCCTAATCTTTCTGTTCAAGCGCCATCTAC,0.909 RPM ratio (pull-down/input)
4,GATGATTGTTCTCCCAGCTGATGAATTGTGTGCCTCGAGTAAACAAATTTTCCTAATCTTTCTGTTCAAGCGCCATCTAC,1.14 RPM ratio (pull-down/input)
5,GATGATTGTTCTCCCAGCTGATGAATTAGGTTCATCGAGTAAACAAATTTTCCTAATCTTTCTGTTCAAGCGCCATCTAC,0.921 RPM ratio (pull-down/input)
6,GATGATTGTTCTCCCAGCTGATGAATTTTTATTCTCGAGTAAACAAATTTTCCTAATCTTTCTGTTCAAGCGCCATCTAC,1.06 RPM ratio (pull-down/input)
7,GATGATTGTTCTCCCAGCTGATGAATTTTATAGGTCGAGTAAACAAATTTTCCTAATCTTTCTGTTCAAGCGCCATCTAC,0.796 RPM ratio (pull-down/input)
8,GATGATTGTTCTCCCAGCTGATGAATTGAGTGATTCGAGTAAACAAATTTTCCTAATCTTTCTGTTCAAGCGCCATCTAC,0.981 RPM ratio (pull-down/input)
9,GATGATTGTTCTCCCAGCTGATGAATTTATTGATTCGAGTAAACAAATTTTCCTAATCTTTCTGTTCAAGCGCCATCTAC,1.86 RPM ratio (pull-down/input)
10,GATGATTGTTCTCCCAGCTGATGAATTTATTCTATCGAGTAAACAAATTTTCCTAATCTTTCTGTTCAAGCGCCATCTAC,1.16 RPM ratio (pull-down/input)
11,GATGATTGTTCTCCCAGCTGATGAATTGAACGTTTCGAGTAAACAAATTTTCCTAATCTTTCTGTTCAAGCGCCATCTAC,0.869 RPM ratio (pull-down/input)
12,GATGATTGTTCTCCCAGCTGATGAATTGTTGTTCTCGAGTAAACAAATTTTCCTAATCTTTCTGTTCAAGCGCCATCTAC,2.58 RPM ratio (pull-down/input)
13,GATGATTGTTCTCCCAGCTGATGAATTCGTCCCCTCGAGTAAACAAATTTTCCTAATCTTTCTGTTCAAGCGCCATCTAC,0.772 RPM ratio (pull-down/input)
14,GATGATTGTTCTCCCAGCTGATGAATTCTCTCGCTCGAGTAAACAAATTTTCCTAATCTTTCTGTTCAAGCGCCATCTAC,0.825 RPM ratio (pull-down/input)
15,GATGATTGTTCTCCCAGCTGATGAATTAAAAAAATCGAGTAAACAAATTTTCCTAATCTTTCTGTTCAAGCGCCATCTAC,1.04 RPM ratio (pull-down/input)
16,GATGATTGTTCTCCCAGCTGATGAATTCTATTACTCGAGTAAACAAATTTTCCTAATCTTTCTGTTCAAGCGCCATCTAC,0.895 RPM ratio (pull-down/input)
17,GATGATTGTTCTCCCAGCTGATGAATTTGCGGACTCGAGTAAACAAATTTTCCTAATCTTTCTGTTCAAGCGCCATCTAC,0.882 RPM ratio (pull-down/input)
18,GATGATTGTTCTCCCAGCTGATGAATTGCTTTTATCGAGTAAACAAATTTTCCTAATCTTTCTGTTCAAGCGCCATCTAC,1.26 RPM ratio (pull-down/input)
19,GATGATTGTTCTCCCAGCTGATGAATTTGTGTATTCGAGTAAACAAATTTTCCTAATCTTTCTGTTCAAGCGCCATCTAC,1.98 RPM ratio (pull-down/input)
20,GATGATTGTTCTCCCAGCTGATGAATTAACGAGTTCGAGTAAACAAATTTTCCTAATCTTTCTGTTCAAGCGCCATCTAC,0.92 RPM ratio (pull-down/input)
21,GATGATTGTTCTCCCAGCTGATGAATTTGTTTCCTCGAGTAAACAAATTTTCCTAATCTTTCTGTTCAAGCGCCATCTAC,1.49 RPM ratio (pull-down/input)
22,GATGATTGTTCTCCCAGCTGATGAATTTGTGTTATCGAGTAAACAAATTTTCCTAATCTTTCTGTTCAAGCGCCATCTAC,2.08 RPM ratio (pull-down/input)
